Hits are enriched below; roughly 0.92% of the tested compounds scored in any of these assays.
RPL19A-GFP yeast = modulators of TOR pathway RPL19A-GFP in S. cerevisiae. percent response vs DMSO, % at 10 µM. S. cerevisiae RPL19A-GFP strain, flow cytometry, 3 h; active compounds read low. 330,000 compounds, 0.3% hits;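 active = percent response vs DMSO below 50%; inconclusive = fewer than 70 events counted for the yeast strain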;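 also: median channel GFP fluorescence of the barcoded RPL19A-GFP strain; ratio of sample median GFP to plate DMSO average so 100% = DMSO; lower means less RPL19A-GFP as with rapamycin TOR inhibition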
AGP1 TOR yeast = alters AGP1-GFP fluorescence in TOR pathway yeast screen; S. cerevisiae AGP1-GFP multiplex flow cytometry, 3 h; GFP as percent of DMSO wells; GFP response vs DMSO, % at 10 µM; 320,000 compounds, 0.02% hits; AID 2066;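 active = GFP response relative to DMSO above a set limit, near screen average plus 3 SD, cut at about 150% in these data; inconclusive = fewer than 70 cells counted for the yeast strain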;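 also: median GFP channel fluorescence of the gated AGP1 strain per well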
MEP2 TOR yeast = alters MEP2-GFP fluorescence in TOR pathway yeast screen; S. cerevisiae MEP2-GFP strain, flow cytometry GFP, 3 h; 100% = DMSO control level; GFP response vs DMSO, % at 10 µM; 330,000 compounds, 0.51% hits; AID 2016;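 active = GFP response versus DMSO above a set limit, roughly screen mean plus 3 SD, cut at about 180% in these data; inconclusive = fewer than 70 cells counted for a yeast strain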;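 also: median GFP fluorescence of the barcode-gated MEP2-GFP cells per well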
LAP4 TOR yeast = modulators of TOR pathway LAP4-GFP in S. cerevisiae | S. cerevisiae LAP4-GFP multiplex, flow cytometry GFP, 3 h; median GFP as percent of DMSO wells | GFP response vs DMSO, % at 10 µM | 320,000 compounds, 0.34% hits;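 active = GFP response vs DMSO above a set limit, about the screen mean plus 3 SD, cut at about 150% in these data; inconclusive = under 70 cell events counted for the yeast strain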
CIT2-GFP yeast = yeast TOR pathway CIT2-GFP modulation; S. cerevisiae CIT2-GFP strain, flow cytometry, 3 h; 100 means same as DMSO wells; GFP response vs DMSO, % at 10 µM; 320,000 compounds, 0.065% hits;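 active = GFP response relative to DMSO above a set limit, near the screen mean plus 3 SD, cut at about 150% in these data; inconclusive = Fewer than 70 cells measured for a yeast strain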;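 also: ratio of well median GFP fluorescence to mean of DMSO wells on the plate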
Numbers without * were called inactive; [ ] = dose if it differs, or a comment.

How did N#C/C(=C\c1c(N2CCOCC2)nc2ccccn2c1=O)C(=O)NC1CCS(=O)(=O)C1 (stereo unspecified) do in these assays?
RPL19A-GFP yeast: 55; AGP1 TOR yeast: 23; MEP2 TOR yeast: 598*[may fluoresce violet]; LAP4 TOR yeast: 100; CIT2-GFP yeast: inconclusive

Results for CC(Nc1cc(C)cc(C)c1)=[N+](C)CCNS(=O)(=O)c1ccc(Cl)cc1 ?
RPL19A-GFP yeast: 92; AGP1 TOR yeast: 114; MEP2 TOR yeast: 108; LAP4 TOR yeast: 101; CIT2-GFP yeast: 152*[may fluoresce green]

Results for Cc1cc(OCCN2CCN(S(=O)(=O)c3ccccc3F)CC2)ccc1C(C)C ?
RPL19A-GFP yeast: 106; AGP1 TOR yeast: 109; MEP2 TOR yeast: 122; LAP4 TOR yeast: 112; CIT2-GFP yeast: 117

What do the screens show for `O=C(O)C1CCC(N2C(=O)c3cccc([N+](=O)[O-])c3C2=O)CC1` (stereo unspecified)?
RPL19A-GFP yeast: 97; AGP1 TOR yeast: 93; MEP2 TOR yeast: 110; LAP4 TOR yeast: 99; CIT2-GFP yeast: 103

Results for O=C(NC(=S)NNC(=O)c1ccco1)c1ccccc1 ?
RPL19A-GFP yeast: 101; AGP1 TOR yeast: 112; MEP2 TOR yeast: 102; LAP4 TOR yeast: 151*[may fluoresce green]; CIT2-GFP yeast: 103

How did Cc1ccc(-n2c(=O)c(C#N)cc3c(=O)n4cccc(C)c4nc32)cc1 do in these assays?
RPL19A-GFP yeast: 42*[may fluoresce violet]; AGP1 TOR yeast: 22; MEP2 TOR yeast: 150; LAP4 TOR yeast: 83; CIT2-GFP yeast: inconclusive

How did O=C(CCCC(=O)OCC(F)(F)C(F)F)Nc1ccc(NC(=O)CCCC(=O)OCC(F)(F)C(F)F)cc1 do in these assays?
RPL19A-GFP yeast: 100; AGP1 TOR yeast: 106; MEP2 TOR yeast: 101; LAP4 TOR yeast: 97; CIT2-GFP yeast: 101

What do the screens show for `CCOC(=O)c1cc2c(=O)n3ccccc3nc2n(CCOC)c1=NC(=O)C(C)(C)C`?
RPL19A-GFP yeast: 57; AGP1 TOR yeast: 111; MEP2 TOR yeast: 331*; LAP4 TOR yeast: 117; CIT2-GFP yeast: 114

How did COc1ccc(C2/C(=C(/O)c3ccccc3)C(=O)C(=O)N2CCO)cc1 (stereo unspecified) do in these assays?
RPL19A-GFP yeast: 62; AGP1 TOR yeast: 25; MEP2 TOR yeast: 212*[may fluoresce violet]; LAP4 TOR yeast: 91; CIT2-GFP yeast: inconclusive

How did O=C(Nc1ccc(Cl)cc1)C1CC=CCC1C(=O)OCC(F)(F)C(F)F (stereo unspecified) do in these assays?
RPL19A-GFP yeast: 37*[may fluoresce violet]; AGP1 TOR yeast: 25; MEP2 TOR yeast: 266*[may fluoresce violet]; LAP4 TOR yeast: 118; CIT2-GFP yeast: inconclusive

Results for CCc1sc(C(=O)N2CCc3ccccc32)cc1C ?
RPL19A-GFP yeast: 94; AGP1 TOR yeast: 98; MEP2 TOR yeast: 111; LAP4 TOR yeast: 158*; CIT2-GFP yeast: 86

How did O=C(CCNS(=O)(=O)c1ccc(Cl)cc1)NCc1cccnc1 do in these assays?
RPL19A-GFP yeast: 29*[may fluoresce violet]; AGP1 TOR yeast: inconclusive; MEP2 TOR yeast: 252*[may fluoresce violet]; LAP4 TOR yeast: 118; CIT2-GFP yeast: inconclusive

How did CCN(CC)CCN(C(=O)CN1C(=O)CCC1=O)c1nc2cc3c(cc2s1)OCO3 do in these assays?
RPL19A-GFP yeast: 50; AGP1 TOR yeast: inconclusive; MEP2 TOR yeast: 200*[may fluoresce violet]; LAP4 TOR yeast: 83; CIT2-GFP yeast: inconclusive

Results for Cc1ccc(-c2cc(-c3ccc(C)o3)nc(N)c2C#N)cc1 ?
RPL19A-GFP yeast: 91; MEP2 TOR yeast: 175*[may fluoresce violet]; LAP4 TOR yeast: 133; CIT2-GFP yeast: inconclusive

Results for CCN(CC)CCN(CC(=O)N(C1CCCCC1)C1CCCCC1)C(=O)c1ccco1 ?
RPL19A-GFP yeast: 77; AGP1 TOR yeast: 18; MEP2 TOR yeast: 226*[may fluoresce violet]; LAP4 TOR yeast: 72; CIT2-GFP yeast: inconclusive

How did COc1ccc(N=c2oc3cc(O)ccc3cc2C(=O)NCC2CCCO2)cc1 (stereo unspecified) do in these assays?
RPL19A-GFP yeast: 102; AGP1 TOR yeast: 106; MEP2 TOR yeast: 101; LAP4 TOR yeast: 101; CIT2-GFP yeast: 107

How did CC(=O)Oc1oc(-c2ccccc2)nc1/C=N/c1ccccn1 do in these assays?
RPL19A-GFP yeast: 93; AGP1 TOR yeast: 80; MEP2 TOR yeast: 89; LAP4 TOR yeast: 140; CIT2-GFP yeast: 86

Results for CCOC(=O)Cn1c(CN2CCOCC2)nc2c1c(=O)[nH]c(=O)n2C ?
RPL19A-GFP yeast: 93; AGP1 TOR yeast: 98; MEP2 TOR yeast: 97; LAP4 TOR yeast: 96; CIT2-GFP yeast: 112
